Laboratory results taken from PubChem BioAssay (Tox21).
Results filed as inconclusive are left out. Activity calls are given as the source filed them. Unless noted, the call rests on the fitted dose curve; in most records, active means well fitted curve in the direction sought with a large enough effect in the repeat runs; inconclusive means weak or mixed curves; inactive means no such curve, though single readings can be large; an effect the other way counts as inactive or inconclusive.

How the values were obtained:
[1] = qHTS RealTime-Glo MT Cell Viability Assay in HEK293 cells - 0 hour (AID 1224880); further: top concentration of the series differs between compounds; nearly all actives have a fitted effect of over 45% in size
How it was run: (§1)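 Cells were seeded together with NanoLuc luciferase and a prosubstrate that viable cells reduce to a luciferase substrate. After a 5 h incubation at 37 C/5% CO2, compounds were added and luminescence was measured repeatedly during 40 h of treatment.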

[2] = A CellTox Green Cytotoxicity Assay to monitor cytotoxicity in HEK293 cells - 32 hour (AID 1224881); further: nearly all actives have a fitted effect of over 40% in size
How it was run: (§2)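 Nonlytic real-time cytotoxicity: HEK293 + CellTox Green reagent plated, 5 h preincubation, pintool compound addition (23 nL in DMSO), 37 C for 40 h, fluorescence measured at successive time points.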

[3] = A CellTox Green Cytotoxicity Assay to monitor cytotoxicity in HepG2 cells - 0 hour (AID 1224882); further: nearly all actives have a fitted effect of over 35% in size
How it was run: (§3)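 Read-out is fluorescence of a cyanine dye excluded from live cells that stains DNA of dead HepG2 cells, with signal proportional to cytotoxicity. Plates were read at 0, 8, 16, 24, 32 and 40 h after compound addition.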

[4] = A CellTox Green Cytotoxicity Assay to monitor cytotoxicity in HepG2 cells - 32 hour (AID 1224883); further: nearly all actives have a fitted effect of over 50% in size
How it was run: as §3

[5] = A CellTox Green Cytotoxicity Assay to monitor cytotoxicity in HEK293 cells - 8 hour (AID 1224884); further: nearly all actives have a fitted effect of over 35% in size
How it was run: as §2

[6] = qHTS RealTime-Glo MT Cell Viability Assay in HepG2 cells - 16 hour (AID 1224885); further: nearly all actives have a fitted effect of over 50% in size
How it was run: (§4)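 Viability was tracked continuously by NanoLuc luminescence from prosubstrate reduced by living HepG2 cells, at successive time points over 40 h of compound exposure. Cells with reagent were preincubated 5 h at 37 °C before compound addition.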

[7] = qHTS RealTime-Glo MT Cell Viability Assay in HEK293 cells - 24 hour (AID 1224886); further: top concentration of the series differs between compounds; nearly all actives have a fitted effect of over 50% in size
How it was run: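 Viability tracked continuously by luminescence as live cells reduce a prosubstrate for NanoLuc; HEK293 cells preincubated 5 h, compound-treated at 37 C, and read at 0, 8, 16, 24, 32 and 40 h.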

[8] = qHTS RealTime-Glo MT Cell Viability Assay in HEK293 cells - 8 hour (AID 1224887); further: top concentration of the series differs between compounds; nearly all actives have a fitted effect of over 50% in size
How it was run: as §1

[9] = A CellTox Green Cytotoxicity Assay to monitor cytotoxicity in HEK293 cells - 16 hour (AID 1224888); further: nearly all actives have a fitted effect of over 35% in size
How it was run: as §2

[10] = qHTS RealTime-Glo MT Cell Viability Assay in HepG2 cells - 0 hour (AID 1224889); further: nearly all actives have a fitted effect of over 50% in size
How it was run: as §4

[11] = A CellTox Green Cytotoxicity Assay to monitor cytotoxicity in HepG2 cells - 8 hour (AID 1224890); further: nearly all actives have a fitted effect of over 45% in size
How it was run: as §3

[12] = qHTS assay to identify small molecule antagonists of the estrogen receptor alpha (ER-alpha) signaling pathway using the BG1 cell line in the presence of 0.1 nM 17-beta-estradiol - cell viability counter screen (AID 1259241); further: nearly all actives have a fitted effect of over 40% in size
How it was run: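 Cytotoxicity counter-screen: live-cell protease activity measured by fluorescence (30 min reagent step) in the same wells. Cells were VM7Luc4E2 with endogenous ER-alpha and ERE-driven luciferase, treated 22 hr at 37C alongside 0.1 nM 17beta-estradiol final.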

[13] = qHTS assay to identify small molecule antagonists of the androgen receptor (AR) signaling pathway using the MDA cell line in the presence of 0.5 nM R1881 - cell viability counter screen (AID 1259242); further: nearly all actives have a fitted effect of over 45% in size
How it was run: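 Counter screen for cytotoxicity run in the same wells as the AR antagonist reporter screen: MDA-kb2 cells were treated 16 hr with test compounds and 0.5 nM R1881, then live-cell protease activity was measured by fluorescence.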

[14] = target: Estrogen receptor (Homo sapiens) (UniProt P03372); assay: qHTS assay to identify small molecule antagonists of the estrogen receptor alpha (ER-alpha) signaling pathway using the BG1 cell line in the presence of 0.1 nM 17-beta-estradiol (AID 1259244); further: nearly all actives have a fitted effect of over 50% in size
How it was run: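 Cells: VM7Luc4E2, endogenous ER-alpha, 4x ERE-luc stable. Pre-culture 5 d, phenol red-free, charcoal-stripped FBS. Plated 24 h, compound + E2 0.1 nM final, 22 h 37C/5% CO2. Readout ONE-Glo luminescence.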

[15] = qHTS assay to identify small molecule phospholipidosis (PLD) inducers (AID 1259344; active means well fitted curve in the direction sought with a large enough effect; an effect the other way counts as inactive or inconclusive)
How it was run: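 Phospholipidosis is scored by imaging LipidTOX-stained pits in HepG2 cells exposed to compound for 24 h at 37 C; pit counts and integrated intensities per well and per cell serve as outputs.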

[16] = qHTS assay to identify small molecule HDAC inhibitors - cell viability counter screen (AID 1259365)
How it was run: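 CellTiter-Glo luminescence (30 min, room temperature) reported viability after a 2 h compound exposure at 37 C. Cells: wild-type HCT-116, 1,500 per well, seeded the night before.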

[17] = qHTS assay to identify small molecule agonists of the sonic hedgehog signaling (Shh) pathway - cell viability counter screen (AID 1259366); further: nearly all actives have a fitted effect of over 50% in size
How it was run: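 Cytotoxicity counter screen: CellTiter-Fluor reagent added after 23 h compound exposure, then 1 h at 37C and fluorescence read. Cells were 3T3 Gli1-Luc, seeded 2,000 per well and dosed 4 h post-plating.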

[18] = qHTS assay to identify small molecule antagonists of the sonic hedgehog signaling (Shh) pathway - cell viability counter screen (AID 1259367); further: nearly all actives have a fitted effect of over 55% in size
How it was run: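 Cells: 3T3 Gli1-Luc, 2,000/well, 4 hr pre-incubation. Compounds in DMSO, then conditioned medium. Incubation 24 hr, 37C, 5% CO2. CellTiter-Fluor at 23 hr, 1 hr, fluorescence.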

[19] = qHTS assay to identify small molecule HDAC inhibitors (AID 1259364); further: top concentration of the series differs between compounds; nearly all actives have a fitted effect of over 45% in size
How it was run: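 Luminescence from a cell-permeant luminogenic class I/II HDAC substrate reports endogenous deacetylase activity in intact HCT-116 cells treated with compounds for 2 h.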

[20] = target: Androgen receptor (Homo sapiens) (UniProt P10275); assay: qHTS assay to identify small molecule antagonists of the androgen receptor (AR) signaling pathway using the MDA cell line in the presence of 0.5 nM R1881 (AID 1259243); further: nearly all actives have a fitted effect of over 50% in size
How it was run: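 Luciferase luminescence is the read-out: compounds are tested for suppressing 0.5 nM R1881-driven MMTV reporter activity in MDA-kb2 cells after 16 hr at 37C.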

Measured: Potency

Androgen receptor (Homo sapiens), sequence (P10275 whole entry, looked up): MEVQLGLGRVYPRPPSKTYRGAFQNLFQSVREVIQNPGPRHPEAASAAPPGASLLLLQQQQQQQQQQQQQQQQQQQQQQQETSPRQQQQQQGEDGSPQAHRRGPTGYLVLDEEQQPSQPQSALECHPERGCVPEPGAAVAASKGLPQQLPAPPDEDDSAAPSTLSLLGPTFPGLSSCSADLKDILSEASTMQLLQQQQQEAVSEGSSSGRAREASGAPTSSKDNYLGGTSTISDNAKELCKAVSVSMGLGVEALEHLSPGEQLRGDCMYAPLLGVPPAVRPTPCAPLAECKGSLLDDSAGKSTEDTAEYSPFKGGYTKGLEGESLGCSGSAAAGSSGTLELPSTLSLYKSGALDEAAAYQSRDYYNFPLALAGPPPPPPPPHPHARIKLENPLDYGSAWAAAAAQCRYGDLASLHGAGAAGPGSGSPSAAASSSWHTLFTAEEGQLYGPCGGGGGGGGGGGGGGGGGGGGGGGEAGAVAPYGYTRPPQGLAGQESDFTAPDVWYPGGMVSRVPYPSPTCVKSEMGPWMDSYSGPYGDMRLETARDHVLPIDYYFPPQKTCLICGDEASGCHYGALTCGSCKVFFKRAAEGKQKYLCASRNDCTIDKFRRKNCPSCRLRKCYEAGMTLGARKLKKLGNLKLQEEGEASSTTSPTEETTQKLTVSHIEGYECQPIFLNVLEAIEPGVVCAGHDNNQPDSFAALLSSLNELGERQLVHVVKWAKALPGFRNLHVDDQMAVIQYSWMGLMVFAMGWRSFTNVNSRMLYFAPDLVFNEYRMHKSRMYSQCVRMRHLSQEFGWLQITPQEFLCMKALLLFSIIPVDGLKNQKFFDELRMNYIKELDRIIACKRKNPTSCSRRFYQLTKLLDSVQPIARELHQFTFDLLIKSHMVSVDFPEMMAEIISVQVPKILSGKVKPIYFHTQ
Estrogen receptor (Homo sapiens), sequence (P03372 whole entry, looked up): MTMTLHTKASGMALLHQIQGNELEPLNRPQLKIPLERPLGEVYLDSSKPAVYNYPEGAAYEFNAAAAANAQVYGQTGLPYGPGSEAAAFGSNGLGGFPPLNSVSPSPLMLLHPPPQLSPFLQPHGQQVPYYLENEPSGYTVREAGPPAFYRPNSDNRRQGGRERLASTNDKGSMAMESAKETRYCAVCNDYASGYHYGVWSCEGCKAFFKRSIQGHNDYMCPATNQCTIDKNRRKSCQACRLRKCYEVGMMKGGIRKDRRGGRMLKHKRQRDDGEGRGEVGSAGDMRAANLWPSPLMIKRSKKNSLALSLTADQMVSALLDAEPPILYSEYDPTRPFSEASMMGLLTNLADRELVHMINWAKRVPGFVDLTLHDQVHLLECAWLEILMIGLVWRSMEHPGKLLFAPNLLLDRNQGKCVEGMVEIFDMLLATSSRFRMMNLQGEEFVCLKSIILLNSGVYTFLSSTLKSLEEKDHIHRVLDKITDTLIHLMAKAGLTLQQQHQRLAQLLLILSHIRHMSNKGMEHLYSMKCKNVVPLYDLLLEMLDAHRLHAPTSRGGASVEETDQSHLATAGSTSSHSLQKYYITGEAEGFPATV

CC(C)[N+](C)(CCC(C(N)=O)(c1ccccc1)c1ccccc1)C(C)C
not listed: [19] | [20]
inactive: all other assays above

C=CCCC#N
not listed: [15] | [20]
inactive: all other assays above

ClCCN1CCCC1
not listed: [15] | [16] | [20]
inactive: all other assays above

O=P(O)(O)c1ccccc1
not listed: [15] | [16] | [20]
inactive: all other assays above

Clc1nc(Cl)nc(Nc2ccccc2Cl)n1
not listed: [15] | [20]
inactive: all other assays above

N=C(N)[Se]
not listed: [15] | [20]
inactive: all other assays above

COc1cccc([C@@]2(O)CCCC[C@@H]2CN(C)C)c1
not listed: [14] | [16]
inactive: all other assays above

OP(O)c1ccccc1
not listed: [15]
inactive: all other assays above

CS(=O)(=O)Cl
not listed: [15] | [20]
inactive: all other assays above

CC(C)(C1CCC(O)CC1)C1CCC(O)CC1 (stereo not given)
not listed: [15] | [20]
inactive: all other assays above

N[C@@H](Cc1ccc(Oc2cc(I)c(O)c(I)c2)c(I)c1)C(=O)O
not listed: [20]
inactive: all other assays above

O=C(CCl)NCO
not listed: [15] | [16] | [20]
inactive: all other assays above

CC(C)(N)Cc1ccccc1Cl
not listed: [14] | [15] | [19]
inactive: all other assays above

CCN[C@@H](C)Cc1cccc(C(F)(F)F)c1
not listed: [15] | [20]
inactive: all other assays above

CCNc1nc(Cl)nc(NC(C)(C)C)n1
not listed: [15]
inactive: all other assays above

O=C(NC(O)C(Cl)(Cl)Cl)NC(O)C(Cl)(Cl)Cl (stereo not given)
not listed: [16] | [20]
inactive: all other assays above

CCC1(c2ccccc2)C(=O)N(COC)C(=O)N(COC)C1=O
not listed: [14] | [19]
inactive: all other assays above
